High-throughput results as filed in PubChem BioAssay.
GCN5L2 inh: blocks human GCN5L2 histone acetyltransferase; Potency, µM (highest dose often 58.9 µM), for inactives: at the highest dose activity change, negative = inhibition, most hits filed as inhibitors; AID 504327; actives 0.21% (n = 390,000); GCN5L2 HAT assay, ThioGlo1 CoA-SH fluorescence; Q92830
Target sequence (Q92830 whole entry, looked up): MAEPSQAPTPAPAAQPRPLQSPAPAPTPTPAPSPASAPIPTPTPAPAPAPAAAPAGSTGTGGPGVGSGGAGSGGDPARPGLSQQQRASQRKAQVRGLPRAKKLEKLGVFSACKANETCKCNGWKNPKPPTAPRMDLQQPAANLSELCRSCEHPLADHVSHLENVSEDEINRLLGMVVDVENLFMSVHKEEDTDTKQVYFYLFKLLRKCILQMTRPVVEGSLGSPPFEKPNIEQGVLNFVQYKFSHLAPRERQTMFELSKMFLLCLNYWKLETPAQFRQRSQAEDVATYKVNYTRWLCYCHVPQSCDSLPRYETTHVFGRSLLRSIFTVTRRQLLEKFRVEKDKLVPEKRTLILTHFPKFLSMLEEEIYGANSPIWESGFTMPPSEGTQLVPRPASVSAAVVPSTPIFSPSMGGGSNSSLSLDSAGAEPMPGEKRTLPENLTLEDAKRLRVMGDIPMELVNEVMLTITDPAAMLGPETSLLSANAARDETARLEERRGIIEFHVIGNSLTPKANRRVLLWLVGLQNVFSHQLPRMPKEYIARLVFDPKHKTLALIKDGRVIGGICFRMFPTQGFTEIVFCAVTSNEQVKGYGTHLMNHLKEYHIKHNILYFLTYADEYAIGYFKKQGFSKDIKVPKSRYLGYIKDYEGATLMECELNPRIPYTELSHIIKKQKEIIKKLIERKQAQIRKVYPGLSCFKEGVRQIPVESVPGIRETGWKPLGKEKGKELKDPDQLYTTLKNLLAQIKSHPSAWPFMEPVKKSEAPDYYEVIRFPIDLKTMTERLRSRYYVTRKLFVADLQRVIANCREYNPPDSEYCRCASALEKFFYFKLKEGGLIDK
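qHTS, 1536-well. 20nM enzyme, pH 7.5 HEPES/EDTA/Tween-20 buffer; 15 min compound preinc., RT. Start: 75uM H3(1-25), 70uM AcCoA, 50uM ThioGlo1. Read Ex340/Em540 at t=0 (autofluorescence flag) and t=20 min.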
VDR inhibitor: vitamin D3 receptor (human) inhibition | P11473 | VDR-SRC2-3 peptide fluorescence polarization, 2 h | Potency, µM, for inactives: max response, negative = inhibition, hits mostly inhibitors | actives 0.93% (n = 400,000)
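Inhibition of the VDR/SRC2-3 peptide interaction is quantified by fluorescence polarization. Compounds (23 nl, pintool) incubate with the reagents for 2 hours at ambient room temperature.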
TrxR1 inh: inhibitors of rat thioredoxin reductase 1; Potency, µM (top dose mostly 114 µM), without a hit: top-dose activity change, negative = inhibition, actives largely listed as inhibitors; AID 588453; actives 1% (n = 390,000); recombinant rTrxR1, NADPH fluorescence consumption, selenite substrate; O89049; further: nearly all actives have a fitted effect of over 65% in size
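Rat TrxR1 (90 nM in the dispensed reagent) was pre-reduced with 400 uM NADPH for 5 min at room temperature, then incubated with compound for 15 min. After 400 uM selenite was added, NADPH fluorescence (Ex 340/Em 450 nm) was followed for 8 min.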
GLS inh: glutaminase GLS (human) inhibition. GLS enzymatic activity, qHTS titration. O94925. Potency, µM (highest dose often 45.5 µM), for inactives: top-dose activity change, negative = inhibition, most hits filed as inhibitors. actives 0.21% (n = 410,000)
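hKGA in 45 mM KH2PO4 (pH 8.2), 0.02% Tween-20 with compound, then 1mM L-Glutamine (stock as added) plus glutamate oxidase/HRP/Amplex red coupling mix. Fluorescence read initially and after 30 min at RT; signal change reflects glutamate formation.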
Sfp PPTase inh: blocks B. subtilis Sfp PPTase activity; Biochemical Sfp PPTase activity, qHTS; Potency, µM, without a hit: largest response in the series, negative = inhibition, hits mostly inhibitors; actives 3.5% (n = 310,000); AID 1490;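 further: the enzyme is Sfp with the accession as filed and its product quenches rhodamine fluorescence; 0% = enzyme reaction without inhibitor and -100% = no enzyme wells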
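Fluorescence-quenching assay with 15 nM Sfp, 5 uM rhodamine-CoA and 12.5 uM BHQ-2-labelled ybbR peptide in pH 7.6 Hepes/MgCl2 buffer. Enzyme was pre-incubated with compound for 15 min at room temperature. Rate was taken from the 30-min fluorescence change (525/598 nm).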
TrxR1 substrate: substrates of rat thioredoxin reductase 1; O89049; purified TrxR1 substrate turnover, NADPH consumption readout; Potency, µM (series often up to 114 µM), without a hit: at the highest dose activity change, negative = substrate turnover; actives 0.01% (n = 390,000); AID 588456; further: nearly all actives have a fitted effect of over 50% in size
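Rat TrxR1, dispensed at 90 nM, was prereduced with 400 uM NADPH (final) for 5 min at ~22 deg C, then incubated with compound 15 min before 400 uM selenite. A first-read NADPH fluorescence drop versus no-compound background flagged substrates.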
Numbers without * were called inactive; ? = inconclusive; . = not tested or not shown; [ ] = another dose, or the depositor's remark. An excerpt weighted towards active compounds, which were near 3.8% of everything screened. The call rests on the fitted dose curve; in most records, active means well fitted curve in the direction sought with a large enough effect; inconclusive means small, poorly fitted or top-dose-only effect, or another doubt; inactive means no such curve, though single readings can be large; an effect the other way counts as inactive or inconclusive. Unless noted, on the % scale 0 is the no-effect control and ±100 the full control effect; potency means the concentration at half of the fitted maximal effect.

SMILES	GCN5L2 inh	VDR inhibitor	TrxR1 inh	GLS inh	Sfp PPTase inh	TrxR1 substrate
COc1cccc(NC(=O)CN2CCSc3ccccc32)c1	-12%	-8%	14%[57.1 µM]	-6%	63µM*	10%[57.1 µM]
Cc1ccc2[nH]c(=O)c(C(c3nnnn3C3CCCC3)N(Cc3cccnc3)Cc3ccco3)cc2c1 (stereo not drawn)	?	-10%	-4%[57.1 µM]	0%	-12%	5%[57.1 µM]
Cc1ccc(NC(=O)CSc2nnc(C)c(=O)[nH]2)cc1	-1%	5%	-4%	-8%	.	-5%
Oc1cc2c(c(Cl)c1O)CCNCC2c1ccccc1 (stereo not drawn)	-3%	?	-11%	?	50µM*	8%[57.1 µM]
Cc1ccc(NS(=O)(=O)c2cccc(C(=O)NCCCN3CCCC3=O)c2)cc1	3%	12%	12%	3%	.	9%[57.1 µM]
COc1cc(/C=C2/C(=N)N3N=C(C(C)C)SC3=NC2=O)ccc1OS(=O)(=O)c1ccccc1	-18%	56µM*	-16%	14%	-7%	-11%
Cc1ccc(S(=O)(=O)CC(=O)c2ccccc2)cc1	-4%	4%	35µM*	-4%	12%	-6%
CCc1cc2c(=O)n(Cc3ccco3)c(SCc3c(C)noc3C)nc2s1	-15%	79µM*	?	2%	-87%	19%[57.1 µM]
CN(C)CCN(C(=O)c1ccc2ccccc2c1)c1nc2cc3c(cc2s1)OCCO3	-27%	-15%	13%	1%	79µM*	0%
C/C(=N\NC(=O)c1cc(C)nc2ccccc12)c1ccco1	-1%	-4%	13%[57.1 µM]	-6%	12%	4%[57.1 µM]
C=CCNC(=S)N/N=C(\C)c1cccnc1	-12%	-19%	15%[57.1 µM]	-4%	16µM*	4%[57.1 µM]
COc1ccc(C2NCCc3c2[nH]c2ccccc32)cc1CSc1nc2ccccc2s1 (stereo not drawn)	-20%	5%	-21%	7%	45µM*	-15%
O=C1CC(N(O)c2ccccc2)C(=O)N1c1ccc(Cl)c(Cl)c1 (stereo not drawn)	-4%	-11%	0%	28%	11%	-1%
CCn1c(SCC(=O)N/N=C/C=C\c2ccco2)nc2ccccc21	-3%	?	?	-1%	10µM*	-15%
COc1ccc(CCNC(=O)c2nnn(CC(=O)Nc3ccc(C)cc3C)c2N)cc1OC	-12%	3%	15%	-13%	?	-6%
CCOC(=O)c1nn(-c2ccc(C)c(C)c2)cc1O	3%	1%	-4%	2%	4%	-2%
CSc1cccc(NC(=S)NC(=O)CCc2ccccc2)c1	-8%	0%	-30%	7%	9%	10%
CN(C)CCn1c2c(c(SCC(=O)Nc3cccc4ccccc34)nc1=O)CCCC2	-1%	-13%	12%	-2%	.	4%
O=C(CSc1nc(-c2ccccc2)ns1)NCC1CCCO1 (stereo not drawn)	-4%	-28%	1%	5%	35µM*	0%
COc1ccc2[nH]cc(CC(=O)O)c2c1	-1%	-13%	4%	7%	13%	-1%
CCOC(=O)C1=CCN(S(=O)(=O)c2ccc(C)cc2)C1c1ccccc1 (stereo not drawn)	.	.	.	4%	.	.
COC(=O)CSc1nnc(-c2cccnc2)n1C	-8%	-13%	25%[57.1 µM]	0%	10%	7%[57.1 µM]
CCOC(=O)CN1C(=O)S/C(=C/c2ccc(N3CCCCC3)o2)C1=O	-2%	-14%	50µM*	-13%	14µM*	0%
Clc1cccc(C2Nc3cccc4cccc(c34)N2)c1	-24%	-27%	25µM*	2%	-28%	0%
C[C@@H](C(=O)Nc1ccc2ccccc2c1)[C@H]1C[C@]1(C)[C@H](N)c1ccccc1	.	0%	5%[57.1 µM]	.	-7%	0%
NC(=O)c1c(NC(=O)CCCn2cnc([N+](=O)[O-])n2)sc2c1CCCC2	-3%	45µM*	-17%	-13%	7.9µM*	-2%
